# From PubChem BioAssay AID2685 (National Center for Advancing Translational Sciences (NCATS), 2010)
# Where “and” joins values, the source holds several entries; their conditions need not be identical. Identical values can stand only once. Screen size: about 320,000 compounds; about 2,100 (0.66%) were called active. Roughly 53% stayed inconclusive and do not appear here. Calls come from the whole dose curve; as a rule, active = well fitted inhibition curve with a large enough effect in the signal ratio, with a control signal flat (not every such curve was filed as active); inconclusive = small, poorly fitted or top-dose-only effect, or effect the other way, or a change in a side signal; inactive = flat fitted curve, though single readings scatter; the % refers to the signal ratio. Many of the other results were omitted from the sample, so actives are more common in it than they were.
# Assay: qHTS Assay for Lipid Storage Modulators in Drosophila S3 Cells;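 for cell number change: cells counted by Cell Tracker Red CMTPX staining in the red channel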; for lipid storage change, negative = inhibition: % is set by controls: 0 for no effect and ±100 for the full control effect
# Details: BODIPY lipid droplet fluorescence, 18-24 h, cells fed with added oleic acid; cell number change: measured here: cell count max response; series mostly up to 46.1 µM; lipid storage change, negative = inhibition: at the top concentration
# Procedure, shortened: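 Drosophila S3 cells got compounds at several concentrations plus oleic acid (400 uM solution). Laser-scanning cytometry with 488 nm excitation read lipid droplets at 500-530 nm and cells at 575-640 nm. Percent activity was relative to 20 uM Triacsin C.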
# Potency is the fitted concentration of half-maximal effect.
Compound,"lipid storage change, negative = inhibition",cell number change,Potency,outcome
COc1cnc(-c2ccccc2)nc1Oc1cccc(C)c1C,0.382% (inactive),7.32%,,
CCCNC(=O)Cn1cnc2sc(C(=O)N3CCN(CCC)CC3)c(C)c2c1=O,,-2.16%,32.6 µM (active),
Cc1cc(C)n2nc(Sc3ncccc3[N+](=O)[O-])nc2n1,-0.347% (inactive),-8.83%,,
c1ccc2c(N3CCCCC3)nnc(N3CCCCC3)c2c1,,9%,23.1 µM (active),
Cc1ccccc1NC(=O)C(=O)Nc1ccccc1C,7.41% (inactive),0.926%,,
CC(=O)C1=C(Nc2ccccc2)CC(C)(O)C(C(C)=O)C1c1ccccc1 (stereo unspecified),5.22% (inactive),6.32%,,
COc1cc(/C=C/C(=O)OCC(=O)N2CC3(C)CC2CC(C)(C)C3)ccc1O (stereo unspecified),,18.4%,0.651 µM (active),
O=C(CCN1CCCCCC1)Nc1ccc(F)cc1,-0.0849% (inactive),-3.75%,,
O=C(Nc1ccc(C(F)(F)F)cc1)c1cccc(-n2cnnn2)c1,19% (inactive),8.84%,,
COCc1cc(C)nc(SCC(=O)Nc2ccc3c(c2)OCCO3)c1C#N,23.6% (inactive),16.8%,,
C=CCN(Cc1cn(C)nc1-c1cccc(Cl)c1)C1CCS(=O)(=O)C1 (stereo unspecified),7.59% (inactive),-4.76%,,
CCn1c(CCNC(=O)c2ccc(Cl)cc2)n[nH]c1=S,,24.6%,1.84 µM (active),
O=C(c1ccc(F)cc1)C1CCN(C(=O)NCc2ccccc2)CC1,12.7% (inactive),2.65%,,
N#Cc1nc(Cc2ccccc2)oc1NCc1ccccc1,-3.57% (inactive),-21%,,
Cc1cc2oc(=O)cc(CNc3ccccc3F)c2cc1O,5.68% (inactive),-14.4%,,
COc1ccccc1NC(=O)NNC(=O)C(C)Oc1ccc2ccccc2c1 (stereo unspecified),6.71% (inactive),7.76%,,
CN(Cc1ccco1)c1ncnc2ccc(-c3ccoc3)cc12,,,-1.69% and -0.798%,
Cc1cccc(OCCC(=O)NNC(=O)c2ccoc2C)c1,5.46% (inactive),-9.1%,,
CN(Cc1ccccc1)C(=O)COc1ccccc1Cl,-17.2% (inactive),10.4%,,
Cc1nc2c(sc3nc(N4CCOCC4)c4c(c32)CC(C)(C)OC4)c(-c2ccccc2)c1C(=O)O,,21%,,inactive

Compound,"lipid storage change, negative = inhibition",cell number change,Potency,outcome
O=C(NC(Nc1nc2ccc([N+](=O)[O-])cc2s1)(C(F)(F)F)C(F)(F)F)c1cccnc1,,-11%,,inactive
CCOC(=O)N1CCN(CC(=O)N2c3ccccc3Sc3ccccc32)CC1,-11.6% (inactive),-12.6%,,
O=C(CSc1nc2ccccc2s1)Nc1ccc(Cl)c(C(=O)O)c1,2.06% (inactive),18.4%,,
O=C(O)c1ccccc1C(=O)NNc1ccc(Cl)cc1,8.58% (inactive),6.32%,,
COc1ccc(/C=C2\SC(=Nc3ccccc3OC)NC2=O)cc1,13% (inactive),-11.5%,,
Cc1ccc(N=Cc2ccc(O)cc2O)cc1F,28.9% (inactive),,,
CC(NC(=O)NC(N)=O)(C(F)(F)F)C(F)(F)F,-6.44% (inactive),2.2%,,
O=C(CN1C(=O)/C(=C/c2cccc(Br)c2)SC1=S)NCCCN1CCOCC1,,,,inactive
O=C1C(=O)N(CCN2CCOCC2)C(c2ccccn2)/C1=C(/O)c1ccccc1 (stereo unspecified),3.62% (inactive),1.37%,,
CCN1CCN(C(=O)c2cc(COc3ccc4ncccc4c3)on2)CC1,-15.1% (inactive),-6.54%,,
CC(C)N(Cc1nc(-c2ccccc2)no1)C(=O)C(C)(C)C,,,,inactive
Cc1ccccc1NS(=O)(=O)c1ccc(C(=O)N2CCN(S(=O)(=O)c3ccccc3)CC2)cc1,,-28%,3.26 µM (active),
CN1C(=O)/C(=C/c2cccc(Cl)c2)Sc2ccc(C(=O)N3CCCC3)cc21,-2.44% (inactive),,,
CCCc1cc(=O)oc2cc(C)cc(OCC(=O)NCCCn3ccnc3)c12,-24.1% (inactive),0.597%,,
CCC(C)c1ccc(OCCN2CCCC2)cc1 (stereo unspecified),,7.66%,23.1 µM (active),
N#C/C(=C\c1c(N2CCCCCC2)nc2ccccn2c1=O)C(N)=O,,22.6%,,inactive
COc1ccc(NC(=O)Nc2ccc3c(c2)CCC3)c(OC)c1,-7.77% (inactive),9.57%,,
O=C(Cc1ccc(F)cc1)NCCc1ccc(F)cc1,0.497% (inactive),-3.73%,,
COc1ccc(CCNS(=O)(=O)c2ccc([N+](=O)[O-])cc2)cc1OC,23.7% (inactive),0.785%,,
CS/C(=N/S(=O)(=O)c1ccc(C)cc1)c1ccccc1,19.1% (inactive),-26.1%,,

Compound,"lipid storage change, negative = inhibition",cell number change,Potency,outcome
CC1(C)C(C=C(Cl)Cl)C1C(=O)N(Cc1ccc(Cl)cc1)C1CCS(=O)(=O)C1 (stereo unspecified),,-12%,8.2 µM (active),
COCCN(C(=O)c1ccco1)c1nnc(-c2ccc(F)cc2)s1,-8.18% (inactive),4.04%,,
O=C1NCCN1C(=O)c1cccc(Cl)c1,-0.38% (inactive),4.49%,,
O=C1OCC(CO)(CO)N=C1NNc1ccccc1Cl,,,,inactive
O=C(c1ccc(Cl)cc1)c1ccc(CN2C(=O)c3ccccc3C2=O)o1,2.8% (inactive),8.92%,,
Cc1c(C(=O)NCc2c(F)cc(F)cc2F)oc2ccc(S(=O)(=O)N3CCOCC3)cc12,,-3.48%,2.91 µM (active),
CC1(CCc2ccccc2)NC(=O)N(CC(=O)O)C1=O (stereo unspecified),-11.3% (inactive),-3.79%,,
O=C(Nc1ccccn1)c1cc2ccccc2o1,2.25% (inactive),-2.14%,,
Cn1c(Sc2ccc(C(=O)O)cc2[N+](=O)[O-])nnc1-c1ccccc1,4.13% (inactive),9.56%,,
Cc1ncc(CO)c(/C=N/NC(=O)c2ccc(O)cc2)c1O,-1.92% (inactive),19.8%,,
CCn1c2ccccc2c2cc(N=C3SC(CC(=O)Nc4ccccc4OC)C(=O)N3C)ccc21 (stereo unspecified),,,,inactive
Cc1cc(C(=O)CN2C(=O)C(=O)N(C3CCCC3)C2=O)c(C)n1CCc1ccc(F)cc1,,-15.3%,20.6 µM (active),
COc1ccc(-c2noc(C3CCCN(C(=O)c4ccc(C)cc4)C3)n2)cc1 (stereo unspecified),4.74% (inactive),10.5%,,
CC1=C(C(=O)N2CCc3ccccc32)C2(CCC(C)CC2)OC1=O (stereo unspecified),-2.81% (inactive),-7.54%,,
CCOC(=O)C(NC(C)=O)(Nc1ccc(F)cc1)C(F)(F)F (stereo unspecified),-1.37% (inactive),-0.408%,,
C=C1CCC[C@]2(C)C[C@H]3OC(=O)C(CN4CCOCC4)[C@H]3C[C@@H]12 (stereo partly specified),,-15.3%,8.2 µM (active),
O=C(NCc1ccc2c(c1)OCO2)c1ccc(Br)s1,18.6% (inactive),15.1%,,
C=CCn1c(SCc2ccc3c(c2)OCO3)nc2scc(-c3ccco3)c2c1=O,34.4% (inactive),-2.61%,,
O=C(OC(C(=O)Nc1ccc(Cl)cc1C(F)(F)F)c1ccccc1)C1=COCCO1 (stereo unspecified),6% (inactive),-1.65%,,
